In the supplement of paper PMC8540655 one finds larval motility data, which are given here for 34 compounds.

Values without a mark were called inactive.

The test system of this test is Aedes aegypti larvae. Kind of test: larval motility relative to same well at 0 h (fraction); higher = more motile (less active compound), active = 0.4 or less. As to conditions: 10 µM; 2 h. An outline of the steps: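 Compounds at 10 µM (1% v/v DMSO) were applied to about 10 Aedes aegypti larvae per well in 100 µL, with every plate including solvent and larvicide control wells. Motility movies were taken with INVAPP at 0, 2 and 24 h, and results are medians of three independent larval batches. Relative motility is each well's score expressed as a fraction of its own first score.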
Regarding `CC1CN(c2ncnc3c2c(-c2ccccc2)cn3-c2ccc(F)cc2)CC(C)O1` (centres undefined), the larval motility was 0.791.

`c1ccc(-c2nnc3c4ccccc4c(N4CCNCC4)nn23)cc1`: the larval motility is 0.808.

In the case of `O=[N+]([O-])/C(Br)=C/c1ccc(Br)o1`, the larval motility is 1.13.

Take `CN(C)CCNC(=O)c1cccc2cccnc12`: the larval motility was 0.941.

As for `O=C1NC(=S)N/C1=C\c1cc(Br)cc(Br)c1O`, the larval motility is 0.761.

`Nc1nnnn1CCOc1c2[nH]c3ccc(Cl)cc3c2cc2c1[nH]c1ccc(Cl)cc12`: the larval motility was 0.958.

On to `C[C@@H](NC(=O)c1cccc(-c2c[nH]c(-c3cc4ccccc4cn3)n2)c1)c1ccc(F)cc1`, for which the larval motility was 0.628.

Take `O=C(O)c1ccc(-n2nc(-c3ccccc3O)nc2-c2ccccc2O)cc1`: the larval motility is 0.694.

On to `c1cc(CN2CCCNCCNCCCNCC2)ccc1CN1CCCNCCNCCCNCC1`, for which the larval motility was 0.964.

As to `C[C@@H](c1nc(-c2ccc(C#N)cc2)cs1)[C@](O)(Cn1cncn1)c1ccc(F)cc1F`, the larval motility was 0.723.

Regarding `CC(C)(C)NC(=O)N[C@H](C(=O)N1C[C@H]2[C@@H]([C@H]1C(=O)NC(CC1CCC1)C(=O)C(N)=O)C2(C)C)C(C)(C)C` (some centres undefined), the larval motility is 0.758.

In the case of `CCCCCCCc1[nH]c2ccccc2c(=O)c1O`, the larval motility is 0.74.

Turning to `Cc1cc(C)n2nc(C(=O)NS(=O)(=O)c3c(C)cccc3OC(F)(F)F)nc2n1`, the larval motility was 1.04.

`CC(=O)NC[C@H]1CN(c2ccc(N3CCSCC3)c(F)c2)C(=O)O1`: the larval motility was 0.531.

Regarding `COc1cc(C2C3=C(CC(C)(C)CC3=O)Nc3ccccc3N2C(C)=O)ccc1OCc1ccccc1` (centres undefined), the larval motility was 0.542.

For the compound `Cc1cccc(C)c1C(=O)Nc1nc(-c2ccccn2)cc2ccccc12`, the larval motility was 0.564.

`COc1ccc(C[C@@H](C)[C@@H](C)Cc2ccc(OC)c(OC)c2)cc1OC`: the larval motility is 0.799.

With `O=C(NCc1ncc(C(F)(F)F)cc1Cl)c1c(Cl)cccc1Cl`, the larval motility is 1.3.

Take `N[C@H](CCC(=O)N[C@@H](Cc1c[nH]c2ccccc12)C(=O)O)C(=O)O`: the larval motility is 0.936.

As to `CC1(C)CC(NC(=O)C(=O)Nc2ccc(Cl)cc2)CC(C)(C)N1`, the larval motility is 0.977.

As for `CCc1oc2ccccc2c1C(=O)c1ccc(O)cc1`, the larval motility is 1.07.

On to `NCC(=O)Nc1ccc(-n2nc(C(F)(F)F)cc2-c2ccc3c(ccc4ccccc43)c2)cc1`, for which the larval motility was 0.799.

On to `O=C(c1ccc(F)cc1)N1CCN2C(=O)c3ccccc3C12c1ccccc1` (centres undefined), for which the larval motility is 1.12.

In the case of `CC(C)(C)NC(=O)[C@@H]1C[C@@H]2CCCC[C@@H]2CN1C[C@@H](O)[C@H](Cc1ccccc1)NC(=O)[C@H](CC(N)=O)NC(=O)c1ccc2ccccc2n1`, the larval motility was 1.43.

As for `Nc1nc(-c2ccccc2)nc2c1ncn2[C@@H]1O[C@H](COS(=O)(=O)NC(=O)c2ccccc2O)[C@@H](O)[C@H]1O`, the larval motility is 0.842.

Consider `CCCCCOc1ccc(/C=C2\Oc3c(ccc(O)c3O)C2=O)c(O)c1`, for which the larval motility was 0.621.

`NCCCc1ccccc1C(=O)Nc1ncc([N+](=O)O)s1`: the larval motility is 0.869.

In the case of `CC(C)(C)c1ccc(OCCn2nc(C(=O)O)c3ccccc3c2=O)cc1`, the larval motility is 2.82.

Regarding `O=C(CCCC(F)(F)F)N1CCC(c2nc(-c3nccs3)no2)CC1`, the larval motility was 0.824.

With `O=C(CSc1nnc(Br)n1-c1ccc(C2CC2)c2ccccc12)Nc1ccc(C(=O)O)cc1Cl`, the larval motility is 0.815.

On to `C=C(C)[C@@H]1CC[C@]2(C(=O)O)CC[C@]3(C)[C@H](CC[C@@H]4[C@@]5(C)CC[C@H](O)C(C)(C)[C@@H]5CC[C@]43C)[C@@H]12`, for which the larval motility is 1.08.

With `CNCC(=O)OCc1cccnc1N(C)C(=O)OC(C)[n+]1cnn(C[C@](O)(c2cc(F)ccc2F)[C@@H](C)c2nc(-c3ccc(C#N)cc3)cs2)c1` (some centres undefined), the larval motility was 1.02.

As to `Cc1nc(-c2ccc(C3N(C)c4ccc(F)cc4C(=O)N3c3ccccc3)s2)cs1` (centres undefined), the larval motility is 0.613.

`Cc1cc(CCOc2c(C)cc(-c3nnn(C)n3)cc2C)on1`: the larval motility is 0.857.
